The results in this text go back to PubChem BioAssay (NCI).

This is part of a sample that, as a whole, favours compounds with a hit. Of some 79,000 tested, about 15% had one in any assay. A number with no mark means an inactive call. Calls of active or inactive are those of the source. Cut-off read from the data, not from the text of the source: active = growth inhibition above about 70%; inactive = the rest.

The test can be described thus: NCI Yeast Anticancer Drug Screen. Data for the mgt1 strain (AID 153). Conditions: S. cerevisiae mgt1 mutant growth inhibition, stronger effect = higher value. Here is the method: Growth inhibition of yeast strains with defined genetic alterations is measured as a screen for potential anti-cancer activity. Selected strains with alterations in DNA damage repair or cell cycle control were exposed to compounds and growth inhibition was measured relative to vehicle treated controls. The strain used in this assay is mgt1

For the compound `CNC(=O)OCc1c(COC(=O)NC)c(-c2ccc(-c3ccccc3)cc2)n(C)c1C`, the growth inhibition by setting is: (at 1.2 µM) -11%; (at 3.7 µM) -5%; (at 11.0 µM) -6%; (at 33.0 µM) 2%; (at 100.0 µM) 10%.
In the case of `CC(Br)C(=O)c1ccc2cc(Br)c3ccccc3c2c1` (stereo not given), the growth inhibition was -1% (at 1.2 µM); -1% (at 3.7 µM); -1% (at 11.0 µM); 2% (at 33.0 µM); 5% (at 100.0 µM).
For `C[Si](C)(C)CNC(=O)OCc1ccccc1`, the growth inhibition is, setting by setting: (at 1.2 µM) 7%; (at 3.7 µM) 5%; (at 11.0 µM) -5%; (at 33.0 µM) -4%; (at 100.0 µM) 12%.
As for `CC[C@@]1(O)C(=O)OCc2c1cc1n(c2=O)Cc2cc3c(N)cccc3nc2-1`, the growth inhibition by setting is: (at 1.2 µM) 4%; (at 3.7 µM) -3%; (at 11.0 µM) 9%; (at 33.0 µM) 2%; (at 100.0 µM) 5%.
In the case of `Cc1ccc2ccc3cccc4ccc1c2c34`, the growth inhibition is, setting by setting: (at 1.2 µM) -1%; (at 3.7 µM) -1%; (at 11.0 µM) -3%; (at 33.0 µM) -3%; (at 100.0 µM) 18%.
As to `COc1ccc2ccc3ccccc3c2c1C=O`, the growth inhibition runs as follows: (at 1.2 µM) -7%; (at 3.7 µM) -6%; (at 11.0 µM) -7%; (at 33.0 µM) -5%; (at 100.0 µM) 74% (active).
`O=C1c2ccccc2-c2nc3ccccc3nc21`: the growth inhibition is -50% (at 1.2 µM); -43% (at 3.7 µM); -26% (at 11.0 µM); -1% (at 33.0 µM); 61% (at 100.0 µM).
`CC(=O)[O][Bi]([c]1ccccc1)[c]1ccccc1`: the growth inhibition (at 1.2 µM) was 28%; the growth inhibition (at 3.7 µM) was 30%; the growth inhibition (at 11.0 µM) was 40%; the growth inhibition (at 33.0 µM) is 89% (active); the growth inhibition (at 100.0 µM) is 95% (active).
